According to PubChem BioAssay AID1159580 (chemical genetic matrix, 2015):
“And” between values parts separate entries of the source, which are not always exact repeats. Identical values can stand only once. Out of some 5,500 compounds screened, about 2,000 (36%) were called active. About 18% were inconclusive and are not listed. Rule as the data show it: active = normalized growth mostly below about 0.91 (no sharp cut-off); inconclusive = no clear call, values can overlap the other calls; inactive = mostly above about 0.92. This is one part of the list.

Experiment: chemical genetic growth profiling, strain panel (AID 1159580);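 also: tested at 20 µM; growth read once vehicle control cultures reached saturation at 30 °C; 1 = growth at the plate median or of vehicle wells; lower values mean less growth of the strain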
Details: S. cerevisiae deletion strains, growth OD

Measured: normalized growth

CC(C)(C)CC(C)(C)c1ccc(OCCOCC[N+](C)(C)Cc2ccccc2)cc1
inactive: locus YAL013W, strain DEP1, stronger effect = lower value 0.983 | locus YBR229C, strain ROT2, stronger effect = lower value 1.02 | locus YCL029C, strain bik1, stronger effect = lower value 0.986 | locus YDL035C, strain GPR1, stronger effect = lower value 1.01 | locus YDL074C, strain BRE1, stronger effect = lower value 0.954 | locus YDL101C, strain DUN1, stronger effect = lower value 0.988 | locus YDL134C, strain PPH21, stronger effect = lower value 0.995 | locus YDL185W, strain tfp1, stronger effect = lower value 1 | locus YDL192W, strain arf1, stronger effect = lower value 0.976 | locus YDR101C, strain arx1, stronger effect = lower value 0.991 | locus YDR150W, strain NUM1, stronger effect = lower value 1 | locus YDR162C, strain NBP2, stronger effect = lower value 0.911 | locus YDR318W, strain mcm21, stronger effect = lower value 0.997 | locus YDR388W, stronger effect = lower value 1 | locus YDR502C, strain sam2, stronger effect = lower value 0.988 | locus YEL061C, strain CIN8, stronger effect = lower value 0.999 | locus YER110C, stronger effect = lower value 0.992 | locus YER155C, strain BEM2, stronger effect = lower value 1.03 | locus YER167W, strain BCK2, stronger effect = lower value 1.02 | locus YGL078C, strain dbp3, stronger effect = lower value 0.988 | locus YGL086W, strain mad1, stronger effect = lower value 0.984 | locus YGL248W, strain PDE1, stronger effect = lower value 0.99 | locus YGR078C, strain PAC10, stronger effect = lower value 0.917 | locus YGR135W, strain pre9, stronger effect = lower value 0.994 | locus YGR252W, strain gcn5, stronger effect = lower value 0.98 | locus YHR079C, strain IRE1 (second series), stronger effect = lower value 0.991 | locus YHR094C, strain hxt1, stronger effect = lower value 0.985 | locus YHR129C, strain ARP1, stronger effect = lower value 0.994 | locus YHR200W, strain rpn10, stronger effect = lower value 0.993 | locus YIL066C, strain RNR3, stronger effect = lower value 0.994 | locus YIL073C, strain SPO22, stronger effect = lower value 0.865 | locus YIL125W, strain kgd1, stronger effect = lower value 0.991 | locus YIR030C, strain dcg1, stronger effect = lower value 0.985 | locus YJL134W, strain LCB3, stronger effect = lower value 1 | locus YJL168C, strain set2, stronger effect = lower value 0.999 | locus YJL187C, strain SWE1 (second series), stronger effect = lower value 0.989 | locus YJR043C, strain POL32, stronger effect = lower value 1.03 | locus YKL009W, strain mrt4, stronger effect = lower value 0.965 | locus YKL068W, stronger effect = lower value 1.01 | locus YKL085W, strain MDH1 (second series), stronger effect = lower value 1 | locus YKL085W, strain MDH1, stronger effect = lower value 1 | locus YLR039C, strain RIC1, stronger effect = lower value 0.781 | locus YLR058C, strain SHM2, stronger effect = lower value 0.996 | locus YLR102C, strain apc9, stronger effect = lower value 0.992 | locus YLR262C, strain YPT6, stronger effect = lower value 0.832 | locus YLR268W, strain sec22, stronger effect = lower value 0.974 | locus YLR330W, strain CHS5, stronger effect = lower value 0.993 | locus YLR342W, strain FKS1 (second series), stronger effect = lower value 0.998 | locus YLR371W, strain rom2, stronger effect = lower value 0.992 | locus YLR418C, strain cdc73, stronger effect = lower value 0.871 | locus YML016C, strain PPZ1, stronger effect = lower value 1.01 | locus YML032C, strain rad52, stronger effect = lower value 0.99 | locus YML124C, strain tub3, stronger effect = lower value 0.989 | locus YMR078C, strain ctf18, stronger effect = lower value 0.986 | locus YMR223W, strain ubp8, stronger effect = lower value 0.989 | locus YMR263W, strain SAP30, stronger effect = lower value 0.991 | locus YMR307W, strain GAS1, stronger effect = lower value 1.06 | locus YNL067W, strain RPL9B, stronger effect = lower value 0.977 | locus YNL233W, strain BNI4, stronger effect = lower value 0.984 | locus YNL250W, strain rad50, stronger effect = lower value 0.989 | locus YNL271C, strain bni1, stronger effect = lower value 0.978 | locus YNL298W, strain CLA4, stronger effect = lower value 1.01 | locus YNL307C, strain MCK1, stronger effect = lower value 0.937 | locus YNR052C, strain pop2, stronger effect = lower value 0.99 | locus YOL006C, strain TOP1, stronger effect = lower value 0.864 | locus YOL012C, strain htz1 1.63 | locus YOL147C, strain pex11, stronger effect = lower value 0.985 | locus YOR061W, strain CKA2, stronger effect = lower value 1.01 | locus YOR069W, strain VPS5, stronger effect = lower value 1.01 | locus YOR136W, strain idh2, stronger effect = lower value 0.986 | locus YOR144C, strain elg1, stronger effect = lower value 0.996 | locus YOR184W, strain ser1, stronger effect = lower value 0.954 | locus YOR316C, strain cot1, stronger effect = lower value 0.992 | locus YPL055C, strain LGE1, stronger effect = lower value 0.98 | locus YPL241C, strain CIN2, stronger effect = lower value 1 | locus YPR119W, strain clb2, stronger effect = lower value 0.984 | locus YPR141C, strain kar3, stronger effect = lower value 0.988 | locus YPR163C, strain tif3, stronger effect = lower value 0.981 | locus YPR167C, strain met16, stronger effect = lower value 1.01 | strain wtn01, stronger effect = lower value 0.997
0.995 (inactive) and 0.14 (active): locus YHR030C, strain SLT2, stronger effect = lower value
active: locus YAL021C, strain ccr4, stronger effect = lower value 0.0688 | locus YAL026C, strain drs2, stronger effect = lower value 0.0657 | locus YAL030W, strain snc1, stronger effect = lower value 0.0593 | locus YBL061C, strain skt5, stronger effect = lower value 0.0642 | locus YBR009C, strain hhf1, stronger effect = lower value 0.0641 | locus YBR021W, strain FUR4, stronger effect = lower value 0.749 | locus YBR023C, strain chs3, stronger effect = lower value 0.0641 | locus YBR171W, strain sec66, stronger effect = lower value 0.0804 | locus YBR231C, strain swc5, stronger effect = lower value 0.0684 | locus YBR279W, strain paf1, stronger effect = lower value 0.0627 | locus YCL011C, strain gbp2, stronger effect = lower value 0.0631 | locus YCL016C, strain dcc1, stronger effect = lower value 0.0699 | locus YCL069W, strain vba3, stronger effect = lower value 0.0614 | locus YCR088W, strain abp1, stronger effect = lower value 0.0617 | locus YDL005C, strain med2, stronger effect = lower value 0.0736 | locus YDL040C, strain nat1, stronger effect = lower value 0.0719 | locus YDR001C, strain nth1, stronger effect = lower value 0.0593 | locus YDR069C, strain doa4, stronger effect = lower value 0.0664 | locus YDR137W, strain rgp1, stronger effect = lower value 0.0931 | locus YDR159W, strain sac3, stronger effect = lower value 0.1 | locus YDR195W, strain ref2 0.158 | locus YDR297W, strain sur2, stronger effect = lower value 0.0635 | locus YDR334W, strain swr1, stronger effect = lower value 0.0662 | locus YDR335W, strain msn5, stronger effect = lower value 0.0594 | locus YDR392W, strain spt3, stronger effect = lower value 0.0804 | locus YEL003W, strain gim4, stronger effect = lower value 0.0568 | locus YEL037C, strain rad23, stronger effect = lower value 0.0591 | locus YEL061C, strain CIN8 (second series), stronger effect = lower value 0.0651 | locus YER015W, strain faa2, stronger effect = lower value 0.0671 | locus YER016W, strain bim1, stronger effect = lower value 0.0697 | locus YER111C, strain swi4, stronger effect = lower value 0.0727 | locus YER155C, strain BEM2 (second series), stronger effect = lower value 0.0937 | locus YFR010W, strain ubp6, stronger effect = lower value 0.0726 | locus YGL167C, strain pmr1, stronger effect = lower value 0.837 | locus YGL173C, strain kem1, stronger effect = lower value 0.0679 | locus YGL227W, strain vid30, stronger effect = lower value 0.0676 | locus YGL240W, strain doc1, stronger effect = lower value 0.0832 | locus YGL253W, strain hxk2, stronger effect = lower value 0.058 | locus YHR013C, strain ard1, stronger effect = lower value 0.119 | locus YHR027C, strain rpn1, stronger effect = lower value 0.0623 | locus YHR079C, strain IRE1, stronger effect = lower value 0.167 | locus YHR142W, strain chs7, stronger effect = lower value 0.0755 | locus YJL092W, strain hpr5, stronger effect = lower value 0.0645 | locus YJL095W, strain BCK1 (second series), stronger effect = lower value 0.0585 | locus YJL115W, strain asf1, stronger effect = lower value 0.0787 | locus YJL129C, strain trk1, stronger effect = lower value 0.079 | locus YJL154C, strain vps35, stronger effect = lower value 0.0655 | locus YJL164C, strain tpk1, stronger effect = lower value 0.0649 | locus YJL166W, strain qcr8, stronger effect = lower value 0.0654 | locus YJL187C, strain SWE1, stronger effect = lower value 0.0616 | locus YJR066W, strain TOR1, stronger effect = lower value 0.791 | locus YKL160W, strain elf1, stronger effect = lower value 0.0818 | locus YKR001C, strain vps1, stronger effect = lower value 0.686 | locus YKR026C, strain gcn3, stronger effect = lower value 0.0715 | locus YKR091W, strain srl3, stronger effect = lower value 0.0677 | locus YLL001W, strain dnm1, stronger effect = lower value 0.064 | locus YLL026W, stronger effect = lower value 0.059 | locus YLL041C, strain sdh2, stronger effect = lower value 0.0644 | locus YLR027C, strain aat2, stronger effect = lower value 0.0617 | locus YLR113W, strain HOG1, stronger effect = lower value 0.166 | locus YLR221C, strain rsa3, stronger effect = lower value 0.0654 | locus YLR258W, strain gsy2, stronger effect = lower value 0.0637 | locus YLR262C, strain YPT6 (second series), stronger effect = lower value 0.0738 | locus YLR320W, strain mms22, stronger effect = lower value 0.08 | locus YLR342W, strain FKS1, stronger effect = lower value 0.0831 | locus YLR357W, strain rsc2, stronger effect = lower value 0.132 | locus YLR370C, strain arc18, stronger effect = lower value 0.0619 | locus YLR384C, strain iki3, stronger effect = lower value 0.0611 | locus YML120C, strain ndi1, stronger effect = lower value 0.0599 | locus YMR058W, strain fet3, stronger effect = lower value 0.0666 | locus YMR125W, strain sto1, stronger effect = lower value 0.0985 | locus YMR129W, stronger effect = lower value 0.0605 | locus YMR205C, strain PFK2, stronger effect = lower value 0.112 | locus YMR231W, strain pep5, stronger effect = lower value 0.0717 | locus YNL071W, strain lat1, stronger effect = lower value 0.0629 | locus YNL183C, strain NPR1, stronger effect = lower value 0.73 | locus YNL209W, strain ssb2, stronger effect = lower value 0.0644 | locus YNL248C, strain rpa49, stronger effect = lower value 0.0829 | locus YNL322C, strain KRE1 (second series), stronger effect = lower value 0.0768 | locus YNR049C, strain mso1, stronger effect = lower value 0.0601 | locus YOR001W, strain rrp6, stronger effect = lower value 0.0755 | locus YOR070C, strain gyp1, stronger effect = lower value 0.0589 | locus YOR080W, strain dia2, stronger effect = lower value 0.0709 | locus YOR083W, strain WHI5, stronger effect = lower value 0.0783 | locus YOR106W, strain vam3, stronger effect = lower value 0.0737 | locus YOR231W, strain MKK1, stronger effect = lower value 0.451 | locus YOR265W, strain rbl2, stronger effect = lower value 0.0618 | locus YOR270C, strain vph1, stronger effect = lower value 0.103 | locus YOR290C, strain snf2, stronger effect = lower value 0.0712 | locus YPL051W, strain arl3, stronger effect = lower value 0.0738 | locus YPL078C, strain atp4, stronger effect = lower value 0.0749 | locus YPL106C, strain sse1, stronger effect = lower value 0.108 | locus YPL240C, strain hsp82, stronger effect = lower value 0.0673 | locus YPL256C, strain CLN2, stronger effect = lower value 0.347
0.912 (inactive) and 0.258 (active): locus YJL095W, strain BCK1, stronger effect = lower value
